Screening data as filed in PubChem BioAssay.
This is a sample that favours compounds with a hit; in the whole collection about 4.2% have one here.
MITF act: activators of MITF-driven TRPM1 promoter activity in SK-MEL-5 cells | SK-MEL-5 TRPM1-promoter luciferase, 24 h; % of positive control, neutral wells = 0 | activation, % at 12.5 µM | actives 0.75% (n = 300,000);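 active = mean activation of at least 80% with every replicate also reaching 80%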
FXN GAA850 act: frataxin GAA850 promoter activation | HEK293 lucGAA850 FXN promoter luciferase reporter, 24 h; percent of 10 µM SAHA response | activation, % at 6 µM | actives 0.56% (n = 360,000) | AID 540364;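 active = activation above the average of all compounds screened plus 3 SD, cutoff fixed separately per campaign, cut at about 7.5% in these data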
Wnt act: Wnt/beta-catenin pathway activation. Wnt/beta-catenin reporter cell assay, activator, plate reader. activation, % at 9.35 µM. actives 1.2% (n = 300,000). AID 743398; in the data active = activation above about 30%, passing the limit was not always enough
AHR activator: human AHR activation. actives 2.5% (n = 320,000). AID 2796. AHR-responsive luciferase reporter cells, luminescence. activation, % at 5 µM. P35869; in the data active = activation above about 47%
esBAF inh: blocks esBAF chromatin remodeling in mouse ES cells; Bmi1-luciferase knock-in reporter, 24 h; 100% = twice the neutral-well signal; reporter increase, % at 12.5 µM; actives 2% (n = 350,000); in the data active = activation above about 40%;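 note: a rise in the Bmi1 reporter signal indicates esBAF inhibition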
Each line names hits and unclear results; the compound was inactive in the other large screens.

C[C@H]1CN([C@@H](C)CO)C(=O)c2cc(NC(=O)C3CC3)ccc2O[C@H]1CN(C)Cc1ccc(C(=O)O)cc1	none (no result: MITF act, FXN GAA850 act, Wnt act, AHR activator)
N#Cc1cnn2c(N)c(-c3ccc(Cl)cc3)cnc12	none (no result: esBAF inh)
Cc1nc(N2CCN(Cc3ccccc3)CC2)nc2c1CCC2	none
Cc1nc2ccc(N=NC3=C(O)CC(C)(C)CC3=O)cc2s1	esBAF inh 49
N#Cc1ccccc1NC(=O)CSC1=Nc2ccccc2C2CC=NN12 (stereo not drawn)	Wnt act 47.3
O=C(O)c1ccc(N/N=C/c2cccc3cccnc23)cc1	Wnt act 41 (no result: esBAF inh)
CC(=O)N(C)C[C@H]1Oc2ncc(-c3ccccc3C)cc2C(=O)N([C@@H](C)CO)C[C@H]1C	none (no result: MITF act, FXN GAA850 act, Wnt act, AHR activator)
COc1ccc(-c2cc3ccc(OCC(C)=O)cc3oc2=O)cc1	Wnt act 34
COc1ccc(/C(C)=N/Nc2nc3ccccc3n3cnnc23)cc1OC	AHR activator 61 (no result: MITF act, FXN GAA850 act, esBAF inh)
O=C(C[C@H]1CC[C@@H](NC(=O)Nc2ccc(C(F)(F)F)cc2)[C@H](CO)O1)NCc1ccccn1	none (no result: MITF act, FXN GAA850 act, Wnt act, AHR activator)
CCN1C(=O)[C@H]2[C@@H](c3ccc(C)cc3)N3C(=O)N(c4ccc(C)cc4)C(=O)[C@@]3(Cc3ccccc3)[C@H]2C1=O	none
O=C(CSC1=Nc2ccccc2C2CC=NN12)NCc1ccco1 (stereo not drawn)	AHR activator 66.0 (no result: esBAF inh)
C[C@H]1CN([C@@H](C)CO)C(=O)c2cc(NC(=O)CCCN(C)C)ccc2O[C@H]1CN(C)S(=O)(=O)c1ccc(F)cc1	none (no result: MITF act, FXN GAA850 act, Wnt act, AHR activator)
Cc1noc(C)c1S(=O)(=O)Nc1ccc2c(c1)C(=O)N([C@@H](C)CO)C[C@H](C)[C@@H](CN(C)S(C)(=O)=O)O2	none (no result: MITF act, FXN GAA850 act, Wnt act, AHR activator)
NC(=O)c1ccccc1NC(=O)CCc1ccccc1	esBAF inh 48
CN1CCCCN2[C@@H](CO)[C@H](c3ccc(-c4ccc(F)cc4)cc3)[C@@H]2C1	none (no result: MITF act, FXN GAA850 act, Wnt act, AHR activator)
O=C(COc1cccc2cccnc12)N/N=C/c1ccccc1O	none (no result: esBAF inh)
O=C(Nc1ccc(NC(=O)c2ccco2)nc1)c1cccc(F)c1	Wnt act 31.2
O=C(COc1ccccc1[N+](=O)[O-])Nc1cccnc1	Wnt act inconclusive, esBAF inh 45.2
Oc1c(C=C2N=c3ccccc3=N2)sc(=S)n1-c1ccc(F)cc1	none
C[C@H](CO)N1C[C@H](C)[C@H](CN(C)C(=O)c2ccc(F)cc2)Oc2ncc(C3=CCCC3)cc2C1=O	none (no result: MITF act, FXN GAA850 act, Wnt act, AHR activator)
COc1ccc(NC(=O)N(C)C[C@@H]2Oc3ccc(NS(=O)(=O)c4ccc(OC)cc4)cc3CC(=O)N([C@H](C)CO)C[C@@H]2C)cc1	none (no result: MITF act, FXN GAA850 act, Wnt act, AHR activator)
CC(C)(C)c1csc(NC(=O)C2=COCCO2)n1	Wnt act 53 (no result: esBAF inh)
O=C(c1csc(Nc2cccc3ccccc23)n1)N1CCCC1	none
Cc1ccc(N2Cc3ccccc3C2=O)cc1	none
Cc1cc(C)c2c(N)c(-c3nc4ccccc4[nH]3)sc2n1	AHR activator 55 (no result: Wnt act, esBAF inh)
COc1ccc(-n2cc3ccc([N+](=O)[O-])cc3n2)cc1	Wnt act 41 (no result: esBAF inh)
CCCNC(=O)N(C)C[C@H]1Oc2cc(-c3ccc(C)cc3)ccc2S(=O)(=O)N([C@@H](C)CO)C[C@H]1C	none (no result: MITF act, FXN GAA850 act, Wnt act, AHR activator)
CC1CCCCN1C(=O)CSc1nnc(-c2ccccc2O)o1 (stereo not drawn)	none
O=S(=O)(NCc1csc(-c2cccnc2)n1)c1cccs1	none (no result: MITF act)
Cc1cc(C)nc(NC(=O)c2ccc(C)c([N+](=O)[O-])c2)n1	AHR activator 72 (no result: Wnt act, esBAF inh)
CC(=O)Nc1ccc(-c2csc(NCc3ccco3)n2)cc1	MITF act 123 (no result: Wnt act, esBAF inh)
Cc1cc(C(F)(F)F)n2nc(-c3cccs3)cc2n1	esBAF inh 64.4
CSc1nnc(NC(=O)C2CCCCC2)s1	esBAF inh 45
COc1ccc(OCC(=O)Nc2ccccc2OC)cc1	none
CCCC(=O)Oc1ccc(C2NC(=O)c3ccccc3O2)cc1 (stereo not drawn)	AHR activator 56.4 (no result: MITF act)
COc1cc(NC(=O)C/C(C)=N/NC(=O)Cc2ccc(Cl)cc2)c(OC)cc1Cl	AHR activator 81 (no result: Wnt act)
CCC(C)(C)n1nnnc1C(c1cc2cc(OC)c(OC)cc2[nH]c1=O)N1CCc2ccccc21 (stereo not drawn)	none (no result: Wnt act, esBAF inh)
COc1ccc(NC(=O)Nc2ccc3nccnc3c2)cc1	MITF act 95.8, esBAF inh 55.2 (no result: Wnt act)
CO[C@H]1CN(C)C(=O)c2ccc(NC(=O)C3CCCCC3)cc2OC[C@@H](C)N(C(=O)c2ccccc2)C[C@H]1C	none (no result: MITF act, FXN GAA850 act, Wnt act, AHR activator)
Cc1ccc(/C=C/C(=O)Nc2ccc([N+](=O)[O-])cc2)o1	esBAF inh 64
Cn1c2ccccc2n2c(=O)c(Cl)c(-c3ccccc3)c(C#N)c12	AHR activator 59 (no result: esBAF inh)
Cc1ccc(NC(=S)N/C(=N/S(=O)(=O)c2ccccc2)c2ccccc2)cc1	esBAF inh 55
CCCNC(=O)N(C)C[C@@H]1Oc2cc(-c3ccccc3F)ccc2S(=O)(=O)N([C@H](C)CO)C[C@@H]1C	none (no result: MITF act, FXN GAA850 act, Wnt act, AHR activator)
